# Test results from PubChem BioAssay (NCATS).
# Inconclusive results are not listed. A call without a number means that no potency is given here. Activity calls are given as the source filed them. Unless noted, calls come from the whole dose curve; as a rule, active = well fitted curve in the direction sought with a large enough effect; inconclusive = small, poorly fitted or top-dose-only effect, or another doubt; inactive = no such curve, though single readings can be large; an effect the other way counts as inactive or inconclusive.
# What was measured:
# [1] = High Content Imaging Cell-Based qHTS for Inhibitors of the mTORC1 Signaling Pathway in MEF Cells (AID 2667); conditions: series mostly up to 38.3 µM;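 note: Tsc2-/- p53-/- MEFs stably re-expressing wild-type Tsc2 exposed 24 h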
# How it was run: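 WT MEFs (Tsc2-/-, p53-/- re-expressing Tsc2), in DMEM + 10% FBS, were treated with compound for 24 h at 37 C. Cells were then fixed and stained for phospho-rpS6 Ser235/236 with propidium iodide as cell count. Values are % positive cells, with thresholds set against rapamycin-treated cells.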
# [2] = Cytometry Cell-Based qHTS for Inhibitors of the mTORC1 Signaling Pathway in MEF cells (AID 2668); conditions: mTORC1 pathway readout; series mostly up to 38.3 µM;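 note: Tsc2-/- p53-/- mouse embryonic fibroblasts stably re-expressing wild-type Tsc2; percent cells positive for phospho-rpS6 Ser235/236 relative to propidium iodide stain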
# How it was run: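 Pathway inhibition in WT Tsc2-rescued Tsc2-/-, p53-/- MEFs is measured as the Alexa-488 phospho-rpS6 to propidium iodide intensity ratio after 24 hrs of compound at 37 degree Celsius. PI-stained cell number gives viability.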
# [3] = Validation screen for small molecules that induce DNA re-replication in MCF 10A normal breast cells (AID 463097); conditions: MCF 10A cells, DNA re-replication phenotype imaging; series mostly up to 46.1 µM; note: nearly all actives have a fitted effect of over 60% in size
# How it was run: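 DNA re-replication was detected as a rise in nuclei with elevated Hoechst fluorescence after a 48 hr compound exposure of MCF 10A cells at 37 C.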
# [4] = target: Ubiquitin carboxyl-terminal hydrolase 2 (Homo sapiens) (UniProt O75604); assay: qHTS Validation Assay for Inhibitors of Ubiquitin-specific Protease USP2a Using CHOP2 as the Reporter (AID 463106); conditions: USP2a cleavage of CHOP2 reporter, enzymatic; series mostly up to 38.3 µM
# How it was run: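 USP2 core (10 nM final) was preincubated with compound 30 min at RT in pH 8.0 Tris/CaCl2/beta-ME/CHAPS buffer. Ub-CHOP2 and reporter substrate (25 nM final each) were then added, with fluorescence (Ex 485/Em 531) read after 60 min. Data were normalized to NEM full inhibition and fitted to concentration-response curves.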
# [5] = target: DNA polymerase III PolC-type (Bacillus subtilis (strain 168)) (UniProt P13267); assay: qHTS Validation Assay for the Inhibitors of DNA Replication in Gram-Positive Bacteria (AID 485295); conditions: Gram-positive bacterial DNA replication assay; series mostly up to 57.1 µM;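 note: reconstituted holoenzyme with PolC plus beta clamp SSB and primase; PicoGreen fluorescence of double-stranded DNA made on primed circular M13 template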
# DNA polymerase III PolC-type (Bacillus subtilis (strain 168)), sequence (P13267 whole entry, looked up): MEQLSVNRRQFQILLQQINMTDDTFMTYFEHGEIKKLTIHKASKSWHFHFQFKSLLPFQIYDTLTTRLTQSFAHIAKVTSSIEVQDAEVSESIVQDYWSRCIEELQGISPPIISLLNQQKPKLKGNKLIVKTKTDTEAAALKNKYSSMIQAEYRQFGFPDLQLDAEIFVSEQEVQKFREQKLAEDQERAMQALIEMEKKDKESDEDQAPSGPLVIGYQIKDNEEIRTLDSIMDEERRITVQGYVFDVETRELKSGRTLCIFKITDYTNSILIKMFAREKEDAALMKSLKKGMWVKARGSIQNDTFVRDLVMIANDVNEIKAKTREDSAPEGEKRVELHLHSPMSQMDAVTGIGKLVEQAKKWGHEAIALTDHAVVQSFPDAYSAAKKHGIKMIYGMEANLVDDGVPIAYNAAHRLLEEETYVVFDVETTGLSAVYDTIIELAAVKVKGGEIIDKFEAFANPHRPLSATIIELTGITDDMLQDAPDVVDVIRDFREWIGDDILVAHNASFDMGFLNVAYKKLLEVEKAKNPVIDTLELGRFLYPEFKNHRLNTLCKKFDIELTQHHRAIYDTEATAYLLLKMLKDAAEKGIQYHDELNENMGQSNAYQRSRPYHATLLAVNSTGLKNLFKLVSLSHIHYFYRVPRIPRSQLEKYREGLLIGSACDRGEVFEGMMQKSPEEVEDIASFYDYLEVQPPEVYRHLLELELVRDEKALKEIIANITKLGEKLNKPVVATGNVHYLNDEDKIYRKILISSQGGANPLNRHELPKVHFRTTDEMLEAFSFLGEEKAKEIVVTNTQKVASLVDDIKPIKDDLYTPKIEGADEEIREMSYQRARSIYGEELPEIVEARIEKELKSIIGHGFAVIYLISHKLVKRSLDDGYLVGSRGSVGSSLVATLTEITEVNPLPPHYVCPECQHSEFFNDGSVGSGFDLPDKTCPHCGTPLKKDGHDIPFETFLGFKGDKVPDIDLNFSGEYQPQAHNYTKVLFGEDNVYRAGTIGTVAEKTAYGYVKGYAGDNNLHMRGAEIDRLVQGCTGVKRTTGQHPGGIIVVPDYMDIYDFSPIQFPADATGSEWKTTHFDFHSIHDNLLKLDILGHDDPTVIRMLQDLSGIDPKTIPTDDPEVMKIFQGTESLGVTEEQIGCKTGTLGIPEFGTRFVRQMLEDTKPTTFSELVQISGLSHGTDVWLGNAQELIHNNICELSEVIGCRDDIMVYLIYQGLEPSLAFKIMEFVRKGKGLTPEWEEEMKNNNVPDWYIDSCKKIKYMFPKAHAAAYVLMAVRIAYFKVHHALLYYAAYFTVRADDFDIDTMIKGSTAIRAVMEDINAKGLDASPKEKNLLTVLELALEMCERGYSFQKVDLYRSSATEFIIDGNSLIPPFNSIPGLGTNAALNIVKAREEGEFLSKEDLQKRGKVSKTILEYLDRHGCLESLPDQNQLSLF
# How it was run: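 Primed replication of single-stranded M13Gori by a four-protein B. subtilis holoenzyme is measured at room temperature. Double-stranded product is quantified by PicoGreen fluorescence after an EDTA stop; inhibition is scaled between DMSO and EDTA controls.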
# [6] = target: Tumor susceptibility gene 101 protein (Homo sapiens) (UniProt Q99816); assay: qHTS Validation Assay for Iinhibitors of HIV-1 Budding by Blocking the Interaction of PTAP/TSG101 (AID 485342; calls by dose curve); conditions: TSG101-PTAP binding, fluorescence polarization, 4-point titration; series mostly up to 115 µM
# Tumor susceptibility gene 101 protein (Homo sapiens), sequence (Q99816 whole entry, looked up, the tested form may be a part): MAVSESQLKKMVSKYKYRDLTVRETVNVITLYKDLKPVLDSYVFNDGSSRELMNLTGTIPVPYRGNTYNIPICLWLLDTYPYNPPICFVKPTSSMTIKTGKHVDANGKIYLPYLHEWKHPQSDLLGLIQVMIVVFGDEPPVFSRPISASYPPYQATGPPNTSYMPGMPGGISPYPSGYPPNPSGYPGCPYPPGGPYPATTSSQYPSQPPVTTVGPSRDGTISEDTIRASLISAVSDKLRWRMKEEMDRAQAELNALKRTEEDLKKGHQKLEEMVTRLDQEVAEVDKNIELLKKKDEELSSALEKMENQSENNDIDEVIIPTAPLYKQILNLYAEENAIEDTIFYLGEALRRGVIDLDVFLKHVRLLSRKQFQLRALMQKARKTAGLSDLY
# How it was run: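 Fluorescence anisotropy measured PTAP-Tsg101 interaction. Final concentrations were 10 uM protein domain and 50 nM labeled peptide, equilibrated 20 min at room temperature.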
# [7] = qHTS Validation Assay to Find Inhibitors of Chronic Active B-Cell Receptor Signaling (AID 485345; active = well fitted curve in the direction sought with a large enough effect in the main read-out, with a control signal flat, not every such curve was filed as active); conditions: ABC-DLBCL cells, chronic BCR signaling reporter, CBG luciferase; series mostly up to 46.1 µM
# How it was run: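 TMD8 ABC-DLBCL cells stably carrying doxycycline-inducible IkappaBalpha–green luciferase fusion plus unfused red luciferase; compounds 46 uM to 3 nM, 4 h at 37C with doxycycline. Corrected green/red luminescence ratio normalized to 10 uM MG-132 and basal cell wells; curves fitted.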
# [8] = target: Beta-2 adrenergic receptor (Homo sapiens) (UniProt P07550); assay: qHTS validation assay of beta-arrestin-biased ligands of beta2-adrenergic receptor (AID 485366); conditions: cell-based beta-arrestin recruitment to ADRB2, qHTS; series mostly up to 46.1 µM
# How it was run: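 Values derive from curve-fitted %Activity of a luminescent beta-arrestin recruitment reporter; compounds tested up to 46 microM on Tango cells for 18 hr at 37 degrees C, 5% CO2.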
# [9] = target: ATP-dependent 6-phosphofructokinase (Trypanosoma brucei brucei) (UniProt O15648); assay: qHTS Validation Assay to Find Inhibitors of T. brucei phosphofructokinase (AID 485368); conditions: T. brucei PFK enzyme assay, qHTS 7-point titration; series mostly up to 57.5 µM
# ATP-dependent 6-phosphofructokinase (Trypanosoma brucei brucei), sequence (O15648 whole entry, looked up): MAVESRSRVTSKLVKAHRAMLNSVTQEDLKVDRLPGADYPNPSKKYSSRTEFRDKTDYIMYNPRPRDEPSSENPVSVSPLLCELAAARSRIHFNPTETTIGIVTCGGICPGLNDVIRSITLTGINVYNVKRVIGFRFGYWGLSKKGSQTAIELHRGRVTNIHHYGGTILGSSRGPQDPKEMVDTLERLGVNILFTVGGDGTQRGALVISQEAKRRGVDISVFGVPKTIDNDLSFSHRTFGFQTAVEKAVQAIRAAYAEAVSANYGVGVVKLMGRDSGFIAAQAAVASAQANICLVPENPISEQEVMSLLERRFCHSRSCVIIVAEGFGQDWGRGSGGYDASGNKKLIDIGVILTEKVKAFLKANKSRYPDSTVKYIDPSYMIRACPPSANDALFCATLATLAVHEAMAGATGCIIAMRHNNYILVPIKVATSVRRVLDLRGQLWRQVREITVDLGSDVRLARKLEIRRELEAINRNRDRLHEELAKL
# How it was run: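 Enzyme reaction in triethanolamine buffer pH 8.0 with 5 mM MgCl2, 0.01% Tween20 and 0.1% BSA; PFK 1.25 nM, F6P 0.5 mM, ATP 0.1 mM, 45 min RT. ADP quantified by ADP-Glo.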
# [10] = Quantitative high throughput screen for delayed death inhibitors of the malarial parasite plastid, 96 hour incubation (AID 488745); conditions: Plasmodium falciparum growth; series mostly up to 28.7 µM;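 note: luciferase-expressing P. falciparum in erythrocytes at 2% hematocrit and 0.1% parasitemia; nearly all actives have a fitted effect of over 70% in size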
# How it was run: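 Growth of reporter-bearing P. falciparum in red cells is measured after 96 h with compound, covering two erythrocytic cycles. Luminescence from the integrated luciferase serves as the growth signal.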
# [11] = Quantitative high throughput screen for delayed death inhibitors of the malarial parasite plastid, 48 hour incubation (AID 488752); conditions: Plasmodium falciparum growth; series mostly up to 28.7 µM; note: nearly all actives have a fitted effect of over 65% in size
# How it was run: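 One parasite generation (48 h, 37 C, 5% CO2) of luciferase-reporter P. falciparum in erythrocytes is run with test compound; decreased luminescence indicates inhibited growth.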
# [12] = target: Thioredoxin reductase 1, cytoplasmic (Rattus norvegicus) (UniProt O89049); assay: qHTS Assay for Inhibitors of Mammalian Selenoprotein Thioredoxin Reductase 1 (TrxR1) (AID 488773); conditions: purified TrxR1 enzyme activity; Potency: inhibition; series mostly up to 57.1 µM;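 note: drop in NADPH fluorescence over an 8 min run after selenite addition; nearly all actives have a fitted effect of over 40% in size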
# How it was run: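 Steps: enzyme (90 nM) plus NADPH (400 uM final), 5 min at ~22 deg C; compound added, 15 min; selenite (400 uM final) added; fluorescence followed for 8 min. Concentration-response curves derived from the normalized delta values.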
# [13] = target: Flap endonuclease 1 (Homo sapiens) (UniProt P39748); assay: qHTS Validation Assay for the Inhibitors of Human Flap endonuclease 1 (FEN1) (AID 488816); conditions: FEN1 nuclease activity, fluorogenic DNA substrate; series mostly up to 57.1 µM
# Flap endonuclease 1 (Homo sapiens), sequence (P39748 whole entry, looked up): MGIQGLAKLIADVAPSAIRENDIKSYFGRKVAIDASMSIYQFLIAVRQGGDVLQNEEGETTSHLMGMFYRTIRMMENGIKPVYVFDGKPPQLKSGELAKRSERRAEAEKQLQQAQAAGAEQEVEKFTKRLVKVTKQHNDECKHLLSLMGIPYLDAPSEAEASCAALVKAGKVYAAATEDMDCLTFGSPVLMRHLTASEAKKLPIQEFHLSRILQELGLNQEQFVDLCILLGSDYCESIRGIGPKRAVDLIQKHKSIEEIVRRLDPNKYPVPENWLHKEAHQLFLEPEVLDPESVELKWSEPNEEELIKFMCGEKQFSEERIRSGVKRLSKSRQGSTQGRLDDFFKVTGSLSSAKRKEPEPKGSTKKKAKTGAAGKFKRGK
# How it was run: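 Human FEN1 (10 nM) preincubated 15 min at room temperature with compounds, then flap DNA substrate added at 50 nM final. Fluorescence read at 0 and 15 min; concentration-response fitted with four-parameter Hill equation.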
# [14] = target: Chromobox protein homolog 1 (Homo sapiens) (UniProt P83916); assay: qHTS Validation Assay for Inhibitors of HP1-beta Chromodomain Interactions with Methylated Histone Tails (AID 488953); conditions: HP1-beta chromodomain / methylated histone peptide binding assay; series mostly up to 114 µM; note: nearly all actives have a fitted effect of over 50% in size; note: potency is the fitted concentration of half-maximal effect
# Chromobox protein homolog 1 (Homo sapiens), sequence (P83916 whole entry, looked up): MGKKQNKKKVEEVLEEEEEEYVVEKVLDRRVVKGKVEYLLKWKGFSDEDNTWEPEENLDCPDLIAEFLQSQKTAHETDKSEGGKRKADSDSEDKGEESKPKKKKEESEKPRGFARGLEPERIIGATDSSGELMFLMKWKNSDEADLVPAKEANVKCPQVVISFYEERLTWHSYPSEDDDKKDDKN
# How it was run: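 Measured as loss of AlphaScreen luminescence from streptavidin donor and nickel acceptor beads (10 ug/mL final) bridging HP1-beta and biotin-H3(1-18)K9me3, each 50 nM. Compounds met the preassembled complex for 30 min at RT.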
# [15] = target: Methanococcus maripaludis chaperonin (MmCpn) (UniProt Q6LX38); assay: High-Throughput Screening for Modulators of Cytosolic Chaperonin Activity: MmCpn Primary Screen (AID 488978); conditions: Purified MmCpn ATPase activity, ADP HTRF detection, 10 min; series mostly up to 76.9 µM;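 note: 50 nM MmCpn enzyme hydrolysing 30 µM ATP at 37 °C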
# How it was run: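 Measures ATPase turnover of the M. maripaludis chaperonin (50 nM final) against 30 uM ATP over 10 min at 37C, with compound added 5 min beforehand at room temperature. ADP is quantified by HTRF immunodetection.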
# [16] = target: Transient receptor potential cation channel subfamily V member 1 (Homo sapiens) (UniProt Q8NER1); assay: HTS Assay for Compounds that Act as Enhancers of the Vanilloid Receptor 1 (AID 488979); conditions: TRPV1-expressing cells, enhancer of channel activity, stimulated with capsaicin at EC20; series mostly up to 41.7 µM
# Transient receptor potential cation channel subfamily V member 1 (Homo sapiens), sequence (Q8NER1 whole entry, looked up): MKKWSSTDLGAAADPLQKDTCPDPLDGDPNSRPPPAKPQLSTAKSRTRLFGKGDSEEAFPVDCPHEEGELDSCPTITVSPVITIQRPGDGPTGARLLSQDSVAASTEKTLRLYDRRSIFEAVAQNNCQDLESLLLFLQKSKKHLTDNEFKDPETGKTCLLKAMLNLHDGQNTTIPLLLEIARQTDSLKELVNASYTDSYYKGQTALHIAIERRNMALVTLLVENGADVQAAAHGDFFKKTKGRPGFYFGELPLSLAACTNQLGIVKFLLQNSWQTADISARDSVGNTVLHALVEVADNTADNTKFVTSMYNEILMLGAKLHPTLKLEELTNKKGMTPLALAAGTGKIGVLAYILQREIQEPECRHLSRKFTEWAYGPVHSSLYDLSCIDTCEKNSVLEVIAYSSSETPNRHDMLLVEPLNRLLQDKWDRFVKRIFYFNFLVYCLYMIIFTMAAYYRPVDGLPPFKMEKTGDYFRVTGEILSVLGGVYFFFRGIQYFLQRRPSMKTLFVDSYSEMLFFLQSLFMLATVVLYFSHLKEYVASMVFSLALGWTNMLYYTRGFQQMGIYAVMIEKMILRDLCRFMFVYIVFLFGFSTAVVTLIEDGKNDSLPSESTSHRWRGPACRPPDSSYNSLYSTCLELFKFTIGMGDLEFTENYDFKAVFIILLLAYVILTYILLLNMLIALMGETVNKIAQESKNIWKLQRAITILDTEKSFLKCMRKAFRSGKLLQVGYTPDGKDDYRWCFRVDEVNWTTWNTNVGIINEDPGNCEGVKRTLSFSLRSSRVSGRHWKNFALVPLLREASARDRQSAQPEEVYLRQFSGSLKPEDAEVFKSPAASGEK
# How it was run: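 TRPV1 cells loaded with Fluo-8 calcium dye; compound added and Ca2+ signal (ex 480/em 520 nm) followed 3 min, then capsaicin at EC20 added and read 2 more min to detect enhancement.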
# [17] = target: Thyrotropin receptor (Homo sapiens) (UniProt P16473); assay: qHTS Assay for Antagonists of the Thyroid Stimulating Hormone Receptor (AID 488980); conditions: TSHR-expressing cells, cAMP antagonist read-out; series mostly up to 57.5 µM
# Thyrotropin receptor (Homo sapiens), sequence (P16473 whole entry, looked up): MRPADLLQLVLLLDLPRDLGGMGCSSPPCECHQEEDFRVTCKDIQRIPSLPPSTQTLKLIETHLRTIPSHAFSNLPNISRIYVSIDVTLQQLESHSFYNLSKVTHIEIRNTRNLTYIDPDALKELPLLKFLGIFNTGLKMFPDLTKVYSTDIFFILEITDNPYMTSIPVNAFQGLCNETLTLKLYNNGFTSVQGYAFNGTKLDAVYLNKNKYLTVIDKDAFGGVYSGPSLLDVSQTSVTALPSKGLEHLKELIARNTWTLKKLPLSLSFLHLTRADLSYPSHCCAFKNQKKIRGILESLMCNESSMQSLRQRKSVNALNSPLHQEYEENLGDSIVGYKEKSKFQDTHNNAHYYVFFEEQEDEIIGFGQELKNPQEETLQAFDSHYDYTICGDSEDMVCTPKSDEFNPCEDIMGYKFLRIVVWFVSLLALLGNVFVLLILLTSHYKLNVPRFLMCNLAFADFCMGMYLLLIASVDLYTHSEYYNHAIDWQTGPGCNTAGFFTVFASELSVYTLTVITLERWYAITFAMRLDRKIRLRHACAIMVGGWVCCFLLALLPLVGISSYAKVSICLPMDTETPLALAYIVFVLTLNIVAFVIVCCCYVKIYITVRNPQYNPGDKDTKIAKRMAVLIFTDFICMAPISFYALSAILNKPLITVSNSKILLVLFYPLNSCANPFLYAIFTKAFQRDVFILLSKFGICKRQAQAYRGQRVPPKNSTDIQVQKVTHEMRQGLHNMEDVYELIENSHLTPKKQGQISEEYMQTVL
# How it was run: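 Cells expressing human TSHR (HEK293) are dispensed in HBSS/HEPES containing 70 uM RO 20-1724, compound is added, then TSH at EC80 (4 nM final). Antibody in lysis buffer follows, 30 minutes at room temperature before HTRF detection.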
# [18] = target: Thioredoxin reductase 1, cytoplasmic (Rattus norvegicus) (UniProt O89049); assay: qHTS Assay for Substrates of Mammalian Selenoprotein Thioredoxin Reductase 1 (TrxR1) (AID 488772); conditions: purified TrxR1, NADPH consumption substrate assay; series mostly up to 57.1 µM;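 note: NADPH fluorescence in the first read after selenite addition and not the 8 min delta; a drop in NADPH fluorescence below the no-compound background marks a TrxR1 substrate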
# How it was run: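 Quantitative HTS in Tris-HCl buffer at pH 7.5 with EDTA and Tween-20, using rat TrxR1, 400 uM NADPH and 400 uM selenite (final). A fall in initial NADPH fluorescence relative to background marked substrate behaviour.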
# [19] = target: M-phase phosphoprotein 8 (Homo sapiens) (UniProt Q99549); assay: qHTS Validation Assay for Inhibitors for MPP8 Chromodomain Interactions with Methylated Histone Tails (AID 488949); conditions: AlphaScreen MPP8 binding to H3K9me3 peptide; series mostly up to 57.1 µM;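 note: AlphaScreen signal from MPP8 chromodomain bound to biotinylated H3K9me3 peptide; top concentration of the series differs between compounds; nearly all actives have a fitted effect of over 55% in size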
# How it was run: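 Disruption of the preformed MPP8–trimethyl-H3K9 peptide complex (both 50 nM, 30 min, RT) is measured after 30 min compound exposure, using AlphaScreen proximity beads; aurintricarboxylic acid titration serves as plate control.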
# [20] = target: D(1A) dopamine receptor (Homo sapiens) (UniProt P21728); assay: HTS Assay for Allosteric Agonists of the Human D1 Dopamine Receptor: Primary Screen for Agonists (AID 488981); conditions: Inducible HEK293 T-REx D1 cells, calcium-flux fluorescence, 180 s kinetic; series mostly up to 41.8 µM
# D(1A) dopamine receptor (Homo sapiens), sequence (P21728 whole entry, looked up): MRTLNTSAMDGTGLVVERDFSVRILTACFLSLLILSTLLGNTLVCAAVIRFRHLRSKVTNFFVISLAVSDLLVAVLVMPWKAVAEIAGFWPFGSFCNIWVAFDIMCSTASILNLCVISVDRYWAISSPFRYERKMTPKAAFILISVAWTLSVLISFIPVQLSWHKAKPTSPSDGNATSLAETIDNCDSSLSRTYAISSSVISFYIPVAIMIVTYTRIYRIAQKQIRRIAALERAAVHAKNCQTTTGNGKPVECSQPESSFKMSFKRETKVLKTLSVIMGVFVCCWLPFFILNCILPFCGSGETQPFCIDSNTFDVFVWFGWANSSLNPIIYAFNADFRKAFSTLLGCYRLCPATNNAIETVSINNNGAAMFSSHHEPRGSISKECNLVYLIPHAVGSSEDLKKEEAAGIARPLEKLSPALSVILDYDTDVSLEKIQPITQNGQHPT
# How it was run: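 Tetracycline-induced HEK293 Trex D1 cells with forced coupling to calcium, loaded with no-wash calcium dye; kinetic fluorescence read 180 s after compound addition for agonism, then a further 180 s after an EC20 dopamine challenge for potentiation.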
Structure (SMILES),Potency [1],Potency [2],Potency [3],Potency [4],Potency [5],outcome [6],outcome [7],outcome [8],Potency [9],Potency [10],Potency [11],Potency [12],Potency [13],Potency [14],outcome [15],outcome [16],outcome [17],Potency [18],Potency [19],Potency [20]
NCCSSCCN,inactive,inactive,inactive,inactive,inactive,inactive,inactive,inactive,inactive,inactive,inactive,inactive,inactive,50.1 µM (active),inactive,inactive,inactive,–,–,–
Clc1ccc(N2CCN(Cc3c[nH]c4ncccc34)CC2)cc1,inactive,inactive,inactive,inactive,inactive,inactive,–,inactive,inactive,inactive,inactive,inactive,inactive,–,inactive,inactive,inactive,inactive,inactive,inactive
C=CC(N)CCC(=O)O (centres undefined),inactive,inactive,inactive,inactive,inactive,inactive,inactive,inactive,–,inactive,inactive,inactive,inactive,–,inactive,inactive,inactive,inactive,–,–
COc1cccc(OC)c1OCCNCC1COc2ccccc2O1 (centres undefined),inactive,inactive,inactive,inactive,inactive,inactive,inactive,inactive,–,inactive,inactive,inactive,inactive,inactive,inactive,inactive,inactive,inactive,inactive,inactive
CN1[C@@H](CC(=O)c2ccccc2)CCC[C@H]1C[C@H](O)c1ccccc1,inactive,inactive,inactive,inactive,inactive,inactive,inactive,inactive,–,inactive,inactive,inactive,–,inactive,inactive,inactive,inactive,inactive,–,inactive
CN1CCC[C@H]1c1cccnc1,inactive,inactive,inactive,inactive,inactive,inactive,inactive,inactive,inactive,inactive,inactive,inactive,inactive,–,inactive,inactive,–,inactive,inactive,inactive
CC1CN(S(=O)(=O)c2cccc3cnccc23)CCN1 (centres undefined),inactive,inactive,inactive,inactive,inactive,inactive,inactive,inactive,inactive,inactive,inactive,inactive,inactive,–,inactive,inactive,inactive,–,–,inactive
Fc1cccc(/C=N/N=C/c2cccc(F)c2)c1,inactive,inactive,inactive,inactive,inactive,inactive,–,inactive,inactive,–,–,inactive,inactive,inactive,inactive,inactive,inactive,inactive,inactive,inactive
